System: Salmonella enterica serovar Typhimurium 14028s
Experiment: approximate change in surviving CFU after surface colonization relative to water-only control (log10 CFU/mL change); higher = more surviving bacteria (less inhibition of surface colonization)
Details: not stated (Biolog proprietary concentration), surface: plastic 96-well plate, 20-24 h at 25 °C

SMILES: NCCc1ccccc1 [B-Phenylethyl-amine]
- approximate change in surviving CFU (log10) (Biolog plate: PM3, Biolog well: E2): -0.129

SMILES: CC(C)[C@@H](N)C(=O)O [D-Valine]
- approximate change in surviving CFU (log10) (Biolog plate: PM3, Biolog well: C9): -0.172

SMILES: O=C(O)CC(=O)O [Malonic Acid]
- approximate change in surviving CFU (log10) (Biolog plate: PM2, Biolog well: F2): 0.0859

SMILES: Nc1ccn([C@@H]2O[C@H](CO)[C@@H](O)[C@H]2O)c(=O)n1 [Cytidine]
- approximate change in surviving CFU (log10) (Biolog plate: PM3, Biolog well: F4): 0.386

SMILES: O=C(O)[C@@H](O)[C@H](O)C(=O)O [D-Tartaric Acid]
- approximate change in surviving CFU (log10) (Biolog plate: PM2, Biolog well: F11): 0.944

SMILES: OC1OC[C@@H](O)[C@@H](O)[C@@H]1O (stereo partly drawn) [D-Arabinose]
- approximate change in surviving CFU (log10) (Biolog plate: PM2, Biolog well: B5): 0.408

SMILES: C[C@H](N)C(=O)N[C@@H](Cc1cnc[nH]1)C(=O)O
- approximate change in surviving CFU (log10) (Biolog plate: PM3, Biolog well: H5): -0.258

SMILES: C[C@H](O)[C@@H](N)C(=O)O [D-Threonine]
- approximate change in surviving CFU (log10) (Biolog plate: PM1, Biolog well: F4): 0.901

SMILES: OC[C@H]1O[C@@H]2O[C@H]3[C@H](O)[C@@H](O)[C@@H](O[C@H]4[C@H](O)[C@@H](O)[C@@H](O[C@H]5[C@H](O)[C@@H](O)[C@@H](O[C@H]6[C@H](O)[C@@H](O)[C@@H](O[C@H]7[C@H](O)[C@@H](O)[C@@H](O[C@H]8[C@H](O)[C@@H](O)[C@@H](O[C@H]1[C@H](O)[C@H]2O)O[C@@H]8CO)O[C@@H]7CO)O[C@@H]6CO)O[C@@H]5CO)O[C@@H]4CO)O[C@@H]3CO [b-Cyclodextrin]
- approximate change in surviving CFU (log10) (Biolog plate: PM2, Biolog well: A4): 1.01

SMILES: Nc1cc[nH]c(=O)n1 [Cytosine]
- approximate change in surviving CFU (log10) (Biolog plate: PM3, Biolog well: F5): 1.14

SMILES: CCC(=O)O [Propionic Acid]
- approximate change in surviving CFU (log10) (Biolog plate: PM1, Biolog well: F7): -0.987

SMILES: OC[C@H]1O[C@@H](O[C@H]2[C@H](O)[C@@H](O)[C@@H](O)O[C@@H]2CO)[C@H](O)[C@@H](O)[C@H]1O [a-D-Lactose]
- approximate change in surviving CFU (log10) (Biolog plate: PM1, Biolog well: D9): 1.05

SMILES: O=C(O)/C=C/C(=O)O [Fumaric Acid]
- approximate change in surviving CFU (log10) (Biolog plate: PM1, Biolog well: F5): 0.88

SMILES: CO[C@@H]1O[C@H](CO)[C@@H](O)[C@H](O)[C@H]1O [b-Methyl-D-Glucoside]
- approximate change in surviving CFU (log10) (Biolog plate: PM2, Biolog well: C7): 1.33

SMILES: Nc1ncnc2c1ncn2[C@H]1C[C@H](O)[C@@H](CO)O1 [2-Deoxy Adenosine]
- approximate change in surviving CFU (log10) (Biolog plate: PM1, Biolog well: E11): 1.37

SMILES: CC(=O)C(C)=O [2,3-Butanedione]
- approximate change in surviving CFU (log10) (Biolog plate: PM2, Biolog well: H11): -1.61

SMILES: CC(=O)N[C@@H](CCC(=O)O)C(=O)O [N-Acetyl-L-Glutamic Acid]
- approximate change in surviving CFU (log10) (Biolog plate: PM3, Biolog well: D1): 0.751

SMILES: NCC(=O)N[C@@H](CC(N)=O)C(=O)O
- approximate change in surviving CFU (log10) (Biolog plate: PM3, Biolog well: H8): 0.107

SMILES: O=C(O)CCC(=O)O [Succinic Acid]
- approximate change in surviving CFU (log10) (Biolog plate: PM1, Biolog well: A5): 0.515

SMILES: CC[C@H](O)C(=O)O [a-Hydroxy Butyric Acid]
- approximate change in surviving CFU (log10) (Biolog plate: PM1, Biolog well: E7): -2.3

SMILES: COC(=O)CCC(=O)O [Mono Methyl Succinate]
- approximate change in surviving CFU (log10) (Biolog plate: PM1, Biolog well: G9): -1.74

SMILES: CC(O)C(C)O (centres undefined) [2,3-Butanediol]
- approximate change in surviving CFU (log10) (Biolog plate: PM2, Biolog well: H10): -0.708

SMILES: O=C(O)Cc1cccc(O)c1 [m-Hydroxy Phenyl Acetic Acid]
- approximate change in surviving CFU (log10) (Biolog plate: PM1, Biolog well: H3): -1.31

SMILES: O=C1O[C@H](CO)[C@@H](O)[C@H]1O [D-Ribono-1,4-Lactone]
- approximate change in surviving CFU (log10) (Biolog plate: PM2, Biolog well: F7): 0.944

SMILES: C[C@H](N)C(=O)N[C@@H](CCC(=O)O)C(=O)O
- approximate change in surviving CFU (log10) (Biolog plate: PM3, Biolog well: H3): 0.451

SMILES: OC[C@H]1O[C@@H](n2cnc3c(O)nc(O)nc32)[C@H](O)[C@@H]1O [Xanthosine]
- approximate change in surviving CFU (log10) (Biolog plate: PM3, Biolog well: G2): 0.751

SMILES: O=C[C@H](O)[C@@H](O)[C@H](O)[C@H](O)COP(=O)(O)O [D-Glucose-6-Phosphate]
- approximate change in surviving CFU (log10) (Biolog plate: PM1, Biolog well: C1): 1.22

SMILES: O[C@@H]1[C@H](O)[C@H](O)CO[C@H]1O [D-Ribose]
- approximate change in surviving CFU (log10) (Biolog plate: PM1, Biolog well: C4): 0.172

SMILES: OC[C@@]12OC[C@@H](O1)[C@@H](O)[C@@H](O)[C@@H]2O [Sedoheptulosan]
- approximate change in surviving CFU (log10) (Biolog plate: PM2, Biolog well: D3): 0.451

SMILES: O=C(O)C(=O)O [Oxalic Acid]
- approximate change in surviving CFU (log10) (Biolog plate: PM2, Biolog well: F4): 0.429

SMILES: C[C@H](N)C(=O)N[C@H](C(=O)O)[C@@H](C)O
- approximate change in surviving CFU (log10) (Biolog plate: PM3, Biolog well: H7): -0.0215

SMILES: O=C[C@H](O)[C@@H](O)[C@H](O)[C@H](O)CO[C@@H]1O[C@H](CO)[C@@H](O)[C@H](O)[C@H]1O [Gentiobiose]
- approximate change in surviving CFU (log10) (Biolog plate: PM2, Biolog well: C1): 1.09

SMILES: CC(=O)C(=O)O [Pyruvic Acid]
- approximate change in surviving CFU (log10) (Biolog plate: PM1, Biolog well: H8): -0.494

SMILES: OC[C@H](O)C(O)[C@@H](O)CO [L-Arabitol]
- approximate change in surviving CFU (log10) (Biolog plate: PM2, Biolog well: B7): 1.12

SMILES: O=C(O)[C@H]1OC(O)[C@H](O)[C@@H](O)[C@H]1O (stereo partly drawn) [D-Galacturonic Acid]
- approximate change in surviving CFU (log10) (Biolog plate: PM1, Biolog well: H10): 1.09

SMILES: CCC(=O)C(=O)O [a-Keto-Butyric Acid]
- approximate change in surviving CFU (log10) (Biolog plate: PM1, Biolog well: D7): 0.172

SMILES: O=C(O)CC(O)C(=O)O (racemic) [D,L-Malic Acid]
- approximate change in surviving CFU (log10) (Biolog plate: PM1, Biolog well: C3): 1.05

SMILES: OC[C@H]1O[C@H](O[C@H]2[C@H](O)[C@@H](O)[C@H](O)O[C@@H]2CO)[C@H](O)[C@@H](O)[C@@H]1O [Maltose]
- approximate change in surviving CFU (log10) (Biolog plate: PM1, Biolog well: C10): 1.57

SMILES: O=C(O)c1ccccc1O [2-Hydroxy Benzoic Acid (Salicylic Acid)]
- approximate change in surviving CFU (log10) (Biolog plate: PM2, Biolog well: E6): -1.72

SMILES: O=C(O)Cc1ccc(O)cc1 [p-Hydroxy Phenyl Acetic Acid]
- approximate change in surviving CFU (log10) (Biolog plate: PM1, Biolog well: H2): -2.12

SMILES: Nc1[nH]cnc2ncnc1-2 [Adenine]
- approximate change in surviving CFU (log10) (Biolog plate: PM3, Biolog well: F2): -0.515

SMILES: CC(=O)N[C@H]1[C@H]([C@H](O)[C@H](O)CO)OC(O)(C(=O)O)C[C@@H]1O (some centres undefined) [N-Acetyl-Neuraminic Acid]
- approximate change in surviving CFU (log10) (Biolog plate: PM2, Biolog well: B2): 1.09

SMILES: OC[C@@H](O)[C@H](O)[C@H](O)[C@@H](O)CO [Dulcitol]
- approximate change in surviving CFU (log10) (Biolog plate: PM1, Biolog well: A12): 1.03

SMILES: NO [Hydroxylamine]
- approximate change in surviving CFU (log10) (Biolog plate: PM3, Biolog well: D4): -0.687
